In the supplement of paper PMC8728848:
Many of the other results were omitted from the sample, so the strongest signals are more common in it than they were.

Columns and labels:
Test in all cases: glycan array binding signal (z-score within array); higher = stronger binding
Settings in all cases: glycan notation: IUPAC condensed, linker removed; mutation: D57L
[1] = biological target: GlcNAc(b1-3)Gal(b1-4)GlcNAc(b1-2)Man(a1-3)[GlcNAc(b1-3)Gal(b1-4)GlcNAc(b1-2)Man(a1-6)]Man(b1-4)GlcNAc(b1-4)GlcNAc
Outline: (§1)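 Negative Z-scores can be read as non-binding. The Z-score is calculated within each array and then averaged across arrays of one protein sequence at different concentrations or buffers and across linkers. Arrays, 3228 in all, were curated from the Consortium for Functional Glycomics database and kept only where the protein sequence was available.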

[2] = biological target: GlcNAc(b1-3)Gal(b1-4)GlcNAc(b1-3)Gal(b1-4)GlcNAc(b1-3)Gal(b1-4)GlcNAc(b1-3)Gal(b1-4)GlcNAc(b1-2)Man(a1-3)[GlcNAc(b1-3)Gal(b1-4)GlcNAc(b1-3)Gal(b1-4)GlcNAc(b1-3)Gal(b1-4)GlcNAc(b1-3)Gal(b1-4)GlcNAc(b1-2)Man(a1-6)]Man(b1-4)GlcNAc(b1-4)[Fuc(a1-6)]GlcNAc
Outline: as §1

[3] = biological target: GlcNAc(b1-3)Gal(b1-4)GlcNAc(b1-3)GalNAc
Outline: as §1

GlcNAc(b1-3)Man = biological target: GlcNAc(b1-3)Man
Outline: as §1

[4] = biological target: GlcNAc(b1-4)Gal(b1-4)GlcNAc
Outline: as §1

Kdn(a2-6)Gal(b1-4)GlcNAc = biological target: Kdn(a2-6)Gal(b1-4)GlcNAc
Outline: as §1

Man(a1-2)Man(a1-3)Man = biological target: Man(a1-2)Man(a1-3)Man
Outline: as §1

Man(a1-3)[Man(a1-6)]Man = biological target: Man(a1-3)[Man(a1-6)]Man
Outline: as §1

[5] = biological target: Man(a1-3)[Man(a1-6)]Man(a1-6)[Man(a1-3)]Man
Outline: as §1

[6] = biological target: Man(a1-3)[Man(a1-6)]Man(b1-4)GlcNAc(b1-4)GlcNAc
Outline: as §1

[7] = biological target: Neu5Ac(a2-3)Gal(b1-3)GalNAc(b1-4)[Neu5Ac(a2-3)]Gal(b1-4)Glc
Outline: as §1

[8] = biological target: Neu5Ac(a2-3)Gal(b1-3)GlcNAc(b1-2)Man
Outline: as §1

[9] = biological target: Neu5Ac(a2-3)Gal(b1-3)GlcNAc(b1-2)Man(a1-3)[GlcNAc(b1-4)][Neu5Ac(a2-3)Gal(b1-3)GlcNAc(b1-2)Man(a1-6)]Man(b1-4)GlcNAc(b1-4)GlcNAc
Outline: as §1

[10] = biological target: Neu5Ac(a2-3)Gal(b1-3)GlcNAc(b1-6)GalNAc
Outline: as §1

[11] = biological target: Neu5Ac(a2-3)Gal(b1-3)GlcNAc6S
Outline: as §1

[12] = biological target: Neu5Ac(a2-3)Gal(b1-4)GlcNAc(b1-2)Man
Outline: as §1

[13] = biological target: Neu5Ac(a2-3)Gal(b1-4)GlcNAc(b1-3)Gal(b1-4)GlcNAc
Outline: as §1

[14] = biological target: Neu5Ac(a2-3)Gal(b1-4)GlcNAc(b1-3)Gal(b1-4)GlcNAc(b1-2)Man(a1-3)[Neu5Ac(a2-3)Gal(b1-4)GlcNAc(b1-3)Gal(b1-4)GlcNAc(b1-2)Man(a1-6)]Man(b1-4)GlcNAc(b1-4)GlcNAc
Outline: as §1

[15] = biological target: Neu5Ac(a2-3)Gal(b1-4)GlcNAc(b1-3)Gal(b1-4)GlcNAc(b1-3)Gal(b1-4)GlcNAc(b1-2)Man(a1-3)[Neu5Ac(a2-3)Gal(b1-4)GlcNAc(b1-3)Gal(b1-4)GlcNAc(b1-3)Gal(b1-4)GlcNAc(b1-2)Man(a1-6)]GalNAc
Outline: as §1

[16] = biological target: Neu5Ac(a2-3)Gal(b1-4)GlcNAc(b1-6)[Gal(b1-3)]GalNAc
Outline: as §1

[17] = biological target: Neu5Ac(a2-3)Gal(b1-4)[Fuc(a1-3)]GlcNAc(b1-6)[Neu5Ac(a2-3)Gal(b1-3)]GalNAc
Outline: as §1

Neu5Ac(a2-3)GalNAc = biological target: Neu5Ac(a2-3)GalNAc
Outline: as §1

[18] = biological target: Neu5Ac(a2-6)Gal(b1-4)GlcNAc(b1-3)[Neu5Ac(a2-6)Gal(b1-4)GlcNAc(b1-6)]GalNAc
Outline: as §1

[19] = biological target: Neu5Ac(a2-6)Gal(b1-4)GlcNAc6S
Outline: as §1

[20] = biological target: Neu5Ac(a2-6)GalNAc(b1-4)GlcNAc
Outline: as §1

[21] = biological target: Neu5Ac(a2-8)Neu5Ac(a2-3)Gal(b1-3)GalNAc(b1-4)[Neu5Ac(a2-3)]Gal(b1-4)Glc
Outline: as §1

[22] = biological target: Neu5Ac9Ac(a2-3)Gal(b1-4)GlcNAc
Outline: as §1

[23] = biological target: Neu5Gc(a2-6)Gal(b1-4)GlcNAc
Outline: as §1

[24] = biological target: Neu5Gc(a2-8)Neu5Gc(a2-3)Gal(b1-4)GlcNAc(b1-3)Gal(b1-4)GlcNAc
Outline: as §1

B1: PNGase F (Flavobacterium meningosepticum) (protein)
chain: GIPAPADNTVNIKTFDKVKNAFGDGLSQSAEGTFTFPADVTAVKTIKMFIKNECPNKTCLEWDRYANVYVKNKTTGEWYEIGRFITPYWVGTEKLPRGLEIDVTDFKSLLSGNTELKIYTETWLAKGREYSVDFDIVYGTPDYKYSAVVPVVQYNKSSIDGVPYGKAHTLALKKNIQLPTNTEKAYLRTTISGWGHAKPYDAGSRGCAEWCFRTHTIAINNSNTFQHQLGALGCSANPINNQSPGNWTPDRAGWCPGMAVPTRIDVLNNSLIGSTFSYEYKFQNWTNNGTNGDAFYAISSFVIAKSNTPISAPVVTNLDPHHHHHH
glycan array binding signal (z-score) [1]: 0.239 | glycan array binding signal (z-score) [2]: 0.677 | glycan array binding signal (z-score) [3]: 0.274 | glycan array binding signal (z-score) (GlcNAc(b1-3)Man): 2.62 | glycan array binding signal (z-score) [4]: -0.997 | glycan array binding signal (z-score) (Kdn(a2-6)Gal(b1-4)GlcNAc): 0.05 | glycan array binding signal (z-score) (Man(a1-2)Man(a1-3)Man): -1.18 | glycan array binding signal (z-score) (Man(a1-3)[Man(a1-6)]Man): 0.446 | glycan array binding signal (z-score) [5]: 3.32 | glycan array binding signal (z-score) [6]: 0.156 | glycan array binding signal (z-score) [7]: 0.797 | glycan array binding signal (z-score) [8]: -0.518 | glycan array binding signal (z-score) [9]: 0.012 | glycan array binding signal (z-score) [10]: 0.237 | glycan array binding signal (z-score) [11]: 1.09 | glycan array binding signal (z-score) [12]: 3.1 | glycan array binding signal (z-score) [13]: -0.525 | glycan array binding signal (z-score) [14]: 0.19 | glycan array binding signal (z-score) [15]: 0.914 | glycan array binding signal (z-score) [16]: 2.77 | glycan array binding signal (z-score) [17]: 0.57 | glycan array binding signal (z-score) (Neu5Ac(a2-3)GalNAc): 1.19 | glycan array binding signal (z-score) [18]: -0.712 | glycan array binding signal (z-score) [19]: 0.924 | glycan array binding signal (z-score) [20]: -1 | glycan array binding signal (z-score) [21]: -0.06 | glycan array binding signal (z-score) [22]: -1.04 | glycan array binding signal (z-score) [23]: 0.069 | glycan array binding signal (z-score) [24]: -0.629
